RGS12 GoLoco inh-1 = blocks human Gai1 binding to RGS12 GoLoco peptide, red readout; P63096; Gai1:RGS12 GoLoco peptide FP, rhodamine, 10 min; Potency, µM (doses to about 61.6 µM), usual class: inhibitors; 230,000 tested, 0.44% active; AID 880; active = well fitted inhibition curve with a large enough effect, not every such curve was filed as active; inactive = no such curve, though single readings can be large or run the other way; also: nearly all actives have a fitted effect of over 30% in size
Target sequence (P63096 whole entry, looked up): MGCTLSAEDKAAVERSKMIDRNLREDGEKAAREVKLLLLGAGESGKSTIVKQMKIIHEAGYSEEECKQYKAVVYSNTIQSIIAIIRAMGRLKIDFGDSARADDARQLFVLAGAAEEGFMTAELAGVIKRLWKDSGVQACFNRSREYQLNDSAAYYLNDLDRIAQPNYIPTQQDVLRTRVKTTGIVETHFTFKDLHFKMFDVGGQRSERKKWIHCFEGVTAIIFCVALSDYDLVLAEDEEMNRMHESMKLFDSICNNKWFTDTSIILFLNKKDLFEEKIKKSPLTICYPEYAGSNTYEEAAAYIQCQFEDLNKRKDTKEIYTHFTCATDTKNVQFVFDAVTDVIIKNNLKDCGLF
Tau fluor counter = counter-screen for tau fibril formation inhibitors. 280,000 tested, 0.93% active. Potency, µM (titrated, usually from 57.7 µM). tau K18 P301L Alexa594 fluorescence, heparin fibrillization; also: nearly all actives have a fitted effect of over 55% in size
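Human K18 P301L tau (15 uM unlabeled plus 0.24 uM Alexa 594-labeled, final) in 100 mM sodium acetate pH 7 was mixed with compound and 20 uM heparin and incubated 6 hr at 37 C.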
Tau FP inhib = blocks human tau fibril formation measured by polarization. AID 1468. Potency, µM (titrated, usually from 57.7 µM), actives largely listed as inhibitors. 280,000 tested, 0.39% active. K18 P301L tau heparin fibrillization, Alexa594 FP, 6 h; also: nearly all actives have a fitted effect of over 55% in size
Target sequence (P10636 561-689 P618L limits assumed): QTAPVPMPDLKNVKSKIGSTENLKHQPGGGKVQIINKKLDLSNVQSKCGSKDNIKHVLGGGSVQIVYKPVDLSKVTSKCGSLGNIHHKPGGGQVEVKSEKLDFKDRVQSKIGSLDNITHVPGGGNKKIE
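Steps: dispense K18 P301L tau (15 uM plus 0.24 uM Alexa 594 tracer, final) in pH 7 sodium acetate; add compound; add heparin (20 uM final); incubate 6 hr, 37 C; add ThT (30 uM final); after 1 hr ambient, read FP.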
Tau ThT inhib = inhibitors of human tau fibril formation, thioflavin T binding | recombinant tau K18 P301L (four-repeat tau fragment), heparin-induced fibrillization, ThT fluorescence | 270,000 tested, 2.1% active | Potency, µM (highest dose often 57.4 µM), most hits filed as inhibitors | AID 1460; also: nearly all actives have a fitted effect of over 55% in size
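Recombinant human tau K18 fragment […] carrying P301L, 15 uM unlabeled plus 0.24 uM Alexa 594-labeled, was fibrillized with 20 uM heparin in 100 mM sodium acetate pH 7 for 6 hr at 37 C; 30 uM ThT fluorescence read after 1 hr.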
TexasRed fluor = Texas Red fluorescence interference in TRb-SRC2 counter-screen; Potency, µM (titrated, usually from 106 µM); TRb/SRC2 Texas Red total fluorescence interference; AID 1479; 280,000 tested, 0.29% active; active = well fitted curve in either direction with a large enough effect; inconclusive = small, poorly fitted or top-dose-only effect
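Human TRβ ligand-binding domain (0.6 uM) and Texas Red SRC2 peptide (20 nM) in Tris buffer with 1 uM T3 and 5% DMSO were incubated with pinned compound for 5 hr at ambient temperature. Total fluorescence was computed as S + 2P (555/632 nm).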
TRb SRC2 PPI = disrupts binding of human TR beta to SRC2 | P10828 | TRbeta-SRC2 peptide binding, fluorescence polarization; receptor liganded with 1 µM T3 | Potency, µM (titrated, usually from 106 µM), actives largely listed as inhibitors | 280,000 tested, 0.065% active | AID 1469; also: nearly all actives have a fitted effect of over 50% in size
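Read-out is fluorescence polarization (555 nm excitation, 632 nm emission) of a Texas Red SRC2 coactivator peptide; loss of signal reflects blocked binding to human TRb ligand-binding domain in the presence of 1 uM T3.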
RGS12 GoLoco inh-2 = disrupts Gai1 binding to human RGS12 GoLoco peptide; 110 tested, 50% active; Gai1/rhodamine-RGS12 GoLoco peptide fluorescence polarization; shares compounds with RGS12 GoLoco inh-1; Potency, µM (highest dose often 57.1 µM), hits mostly inhibitors; AID 2390
A number is an active result; 0 = inactive; ? = inconclusive; - = no result shown; ! = a repeat was not active; [ ] = remark or other dose. Shown are actives, neighbours in structure and some others; about 3.2% of the full set was active somewhere. Unless noted, calls follow the shape of the dose curve; as a rule, active = well fitted curve in the direction sought with a large enough effect; inconclusive = small, poorly fitted or top-dose-only effect, or another doubt; inactive = no such curve, though single readings can be large; an effect the other way counts as inactive or inconclusive.

SMILES | RGS12 GoLoco inh-1 | Tau fluor counter | Tau FP inhib | Tau ThT inhib | TexasRed fluor | TRb SRC2 PPI | RGS12 GoLoco inh-2
C[n+]1cc2c3c(ccc2c2ccc4cc5c(cc4c21)OCO5)OCO3 | 14µM! | 18µM[quencher] | ? | 28µM | 0 | 0 | 25µM
O=C(COc1ccc(Cl)cc1)N1CCN(Cc2ccc3c(c2)OCO3)CC1 | 22µM! | 0 | 0 | 0 | 0 | 0 | 0[0.0121 µM]
CCCCCCCCCC(C)=O | - | - | - | - | 0 | 0 | -
Cc1ccc(NC(=O)CSc2nccn2C2CCCC2)cc1Cl | - | 0 | 0 | 0 | ? | 0 | -
Cc1nn(-c2ccc(Cl)cc2)c(=O)c2ccccc12 | 0 | 0 | 0 | 0 | 0 | 0 | -
Cc1nn(C)c(C)c1N1C(=O)c2cccc3c(N)ccc(c23)C1=O | 22µM | 0 | 0 | ? | 0 | 0 | 13µM
COc1ccc(C2=Nn3c(nnc3-c3cccc(OC)c3OC)SC2)c(OC)c1 | - | - | - | - | 0 | 0 | -
CCOc1ccc(NC(=O)Cn2sc3nc(C)cc(C)c3c2=O)cc1 | 16µM | 0 | 20µM | 13µM | 0 | 0 | ?
Nc1cccc(N)c1 | 0 | - | - | - | 0 | 0 | -
CCCCNc1ccc2c3c(cccc13)C(=O)N(CCCC)C2=O | 14µM | ? | ? | ? | 0 | 0 | 14µM
Cc1ccc(NC(=O)Cn2sc3nc(C)cc(C)c3c2=O)c(Cl)c1 | 18µM | 0 | ? | 28µM | 0 | 0 | 11µM
CNc1nc2c(Cl)cc(Cl)cc2s1 | 0 | 0 | 0 | 0 | 0 | 0 | -
COc1cc(NC(=O)CSc2nc3nc(C)c(Cc4ccc(C)cc4)c(C)n3n2)cc(OC)c1 | - | 0 | 0 | ? | 0 | 0 | -
Cn1nnnc1SCC(=O)N1CCN(c2ccc(Cl)cc2)CC1 | 0 | 0 | 0 | ? | 0 | 0 | 14µM
O=C(O)c1sccc1S(=O)(=O)Nc1ccc(Cl)cc1 | 0 | 0 | 0 | 0 | 0 | 0 | -
Cc1cc2nc3c(=O)n(C4CCCCC4)c(=O)[nH]c3nc2cc1N | 0 | 0 | 0 | 0 | 0 | 0 | ?
O=C1c2ccc3c4c(ccc(c24)C(=O)N1CCCCO)C(=O)N(CCCCO)C3=O | 25µM | 0 | 0 | 0 | 0 | 0 | 11µM
O=C1c2cccc3c([N+](=O)[O-])ccc(c23)C(=O)N1c1ccccn1 | 28µM | 0 | 0 | 0 | 0 | 0 | 0
COc1cc(OC)c(C2CC(=O)N3CN(c4ccc(C)cc4)CSC3=C2C#N)cc1OC (configuration not stated) | 8.9µM | 0 | ? | 28µM | 0 | 0 | ?
C[C@@H]1C(c2ccc(F)cc2)=NN(c2ccccc2)[C@H]1C(=O)N1CCOC1=O | 0 | ? | 0 | 0 | 0 | 0 | -
COc1ccc(OC)c(-c2nnc3n2N=C(c2ccccc2OC)CS3)c1 | - | - | - | - | 0 | 0 | -
COc1cc(S(=O)(=O)Nc2ccccc2)ccc1N=Cc1c(C)[nH]n(-c2ccc(C)cc2)c1=O | 0 | ? | 0 | ? | 0 | 0 | -
N#Cc1cccc(NC(=O)N2CCCC3(CCN(C(=O)c4cc(C(F)(F)F)cc(C(F)(F)F)c4)CC3)C2)c1 | 0 | - | - | - | - | - | -
COC(=O)C1=C(C(=O)OC)C(c2ccc(OC)c(OC)c2)c2sc(=O)[nH]c2S1 (configuration not stated) | 0 | 0 | 0 | ? | 0 | 0 | -
Cc1cccc(C(=O)N2CCc3cc(CNS(=O)(=O)c4ccc(Cl)s4)ccc32)c1 | - | 0 | 0 | 0 | 0 | 0 | -
Cc1ccc(NC(=O)CSc2nnc(-c3ccc(S(=O)(=O)N4CCOCC4)cc3)n2C)cc1 | 0 | 0 | 0 | 0 | 0 | 0 | 0
CCc1n(CC(O)COCc2ccccc2)c2ccccc2[n+]1C (configuration not stated) | 3.2µM | 0 | 0 | 0 | 0 | 0 | 16µM

Screening data: PubChem BioAssay, National Center for Advancing Translational Sciences (NCATS)
